Out of some 16,000 compounds screened, about 5,100 (32%) were called active. Another 25% or so got no clear call; they are omitted. The list shows a part of the results. A number with no mark means an inactive call. Calls follow the shape of the dose curve; as a rule, active = well fitted curve in the direction sought with a large enough effect; inconclusive = small, poorly fitted or top-dose-only effect, or effect the other way; inactive = no such curve, though single readings can be large or run the other way.
% is scaled to controls: 0 for no effect and ±100 for the full control effect.

This assay deals with Cytochrome P450 3A4 (Homo sapiens) (UniProt P08684). The assay can be described thus: Cytochrome panel assay with activity outcomes. Conditions: recombinant CYP, pro-luciferin dealkylation, luminescence, p450-cyp3a4; series mostly up to 57.1 µM; activity, negative = inhibition: at the top concentration.
Cytochrome P450 3A4 (Homo sapiens), sequence (P08684 whole entry, looked up): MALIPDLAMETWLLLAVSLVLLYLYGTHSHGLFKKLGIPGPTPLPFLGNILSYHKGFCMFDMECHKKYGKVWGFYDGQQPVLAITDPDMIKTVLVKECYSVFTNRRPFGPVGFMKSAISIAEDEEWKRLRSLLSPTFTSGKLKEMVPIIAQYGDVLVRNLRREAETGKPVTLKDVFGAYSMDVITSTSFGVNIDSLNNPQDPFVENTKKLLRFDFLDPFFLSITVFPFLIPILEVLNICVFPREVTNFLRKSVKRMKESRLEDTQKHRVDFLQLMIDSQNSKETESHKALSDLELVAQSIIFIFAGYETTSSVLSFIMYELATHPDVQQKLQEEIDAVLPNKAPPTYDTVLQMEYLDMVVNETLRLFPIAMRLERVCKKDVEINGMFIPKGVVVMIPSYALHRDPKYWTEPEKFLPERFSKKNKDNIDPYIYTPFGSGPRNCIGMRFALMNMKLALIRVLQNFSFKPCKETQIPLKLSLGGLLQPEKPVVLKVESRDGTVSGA
Take `O=S(=O)(O)/C(=C\c1ccccc1)c1ccccc1` (tested in a mixture with another compound): the activity, negative = inhibition was -11.7% [at 11.4 µM].
By AC50 is commonly meant the concentration giving half of the maximal activity seen. Turning to `C=C(CC1(C(C)NP(=O)(c2ccccc2)c2ccccc2)CC1)c1ccccc1` (stereo not drawn), the half-maximal activity concentration (AC50) was 3.98 µM (active).
In the case of `Cc1ccccc1-c1cncnc1NCCc1cnc[nH]1`, the AC50 is 0.631 µM (active).
For the compound `C=C1CC[C@H](O)C/C1=C/C=C1\CCC[C@]2(C)[C@H]1CC[C@H]2[C@@H](C)CCCC(C)C`, the “activity, negative = inhibition” value was 4.36% [at 25.6 µM].
Still for that read-out and setting: then `CCC(=O)Nc1ccc(N2CCN(CC)CC2)c(Cl)c1`, with -23.4%.
Regarding `O=C(Nc1ccc(C(F)(F)F)cc1)c1cccn(Cc2ccc3c(c2)OC(F)(F)O3)c1=O`, the “activity, negative = inhibition” value was -21.3%.
Same read-out and setting: then `CN(C)CCCc1c[nH]c2ccccc12`, with -0.0212% [at 11.4 µM]; and `Cc1ncc([N+](=O)[O-])n1CCN=[N+]=[N-]`, with -15.3% [at 11.4 µM]; and `C[N+](C)(C)[C@H](Cc1c[nH]c(=S)[nH]1)C(=O)O`, with -1.29% [at 11.4 µM].
As for `C[C@@H]1O[C@@H](O[C@H]2C[C@@H](O)[C@]3(CO)[C@@H]4[C@@H](O)C[C@]5(C)[C@H]([C@@H]6COC(=O)C6)CC[C@@]5(O)[C@H]4CC[C@@]3(O)C2)[C@H](O)[C@H](O)[C@@H]1O`, the “activity, negative = inhibition” value is -2.34%.
As for `CN(C)C(=O)Oc1cccc([N+](C)(C)C)c1`, the “activity, negative = inhibition” value was -6.77%.
On the same count and under the same terms, to `Cc1[nH]c2ccc(O)cc2c1CCN` belongs -14.9%; to `C[C@H](c1ccccc1)N1CCN([C@@H](C)c2ccccc2)CC1`, -13.4% [at 11.4 µM].
The same measure, in the same setting: then `O=C(O)c1cc[c]([Hg][S]c2ncnc3nc[nH]c23)cc1`, with -15.7% [at 11.4 µM].
In the case of `Cc1sc2c(c1C)C(c1ccc(C(C)(C)C)cc1)=NCC(=O)N2CC(=O)Nc1nccs1`, the concentration at half-maximal activity (AC50) is 7.94 µM (active).
In the case of `CC(C)CN1CCC2(CC1)CCN(C(=O)Oc1ccccc1)CC2`, the “activity, negative = inhibition” value was 10.7%.
Still for that read-out and setting: then `c1ccc2c(c1)OC[C@@H](C1=NCCN1)O2`, with “inactive”.
For the compound `CC(=O)c1c(O)c(C)c(O)c(Cc2c(O)c3c(c(C(=O)/C=C\c4ccccc4)c2O)OC(C)(C)C=C3)c1O`, the AC50 is 12.6 µM (active).
Take `CCCOc1ccc2[nH]cc(C3=CCNCC3)c2n1`: the half-maximal activity concentration (AC50) was 2.51 µM (active).
Same read-out and setting: to `O=C1Nc2ccc(I)cc2/C1=C/c1cc(Br)c(O)c(Br)c1` belongs 5.01 µM (active).
`NC(=O)COc1c(F)cc(SCCNS(=O)(=O)c2ccccc2)cc1F`: the half-maximal activity concentration (AC50) was 12.6 µM (active).
Turning to `CN(CCc1ccc(Cl)c(Cl)c1)[C@H]1CCCC[C@H]1N1CCCC1`, the AC50 is 12.6 µM (active).
In the case of `O=S(=O)(c1ccccc1)N1CCCCC1c1cccnc1` (stereo not drawn), the concentration at half-maximal activity (AC50) is 2.24 µM (active).
Consider `Nc1nc(N)c2nc(CNc3ccc(C(=O)N[C@H](CCC(=O)O)C(=O)O)cc3)cnc2n1`, for which the “activity, negative = inhibition” value is 4.59%.
Same read-out and setting: then `CCNC(=S)NC1CC2CCCC(C1)N2Cc1ccco1` (stereo not drawn), with -6.93% [at 2.29 µM].
The same measure, in the same setting: then `C1CCc2nnnn2CC1`, with -7.33%; and `COCCCN1Cc2ccccc2C1=N`, with -4.09%.
`CN(C(=O)Cc1ccc(Cl)c(Cl)c1)[C@H](CN1CCCC1)c1ccccc1`: the AC50 is 6.31 µM (active).
For `NCCc1ccc(S(=O)(=O)F)cc1`, the “activity, negative = inhibition” value is -11%.
The same measure, in the same setting: to `N/C(=N\N=C/c1ccc(-c2ccc(O)c(C(=O)O)c2)o1)N[N+](=O)[O-]` belongs “inactive”.
As to `COCCCn1c(N)c(C(=O)Nc2sc3c(c2C(=O)OC)CCCC3)c2nc3ccccc3nc21`, the AC50 was 15.8 µM (active).
On to `CCN(CCCl)Cc1ccccc1Br`, for which the “activity, negative = inhibition” value was -11.1%.
Turning to `Cc1ncsc1CCCl`, the “activity, negative = inhibition” value was 6.86%.
Still for that read-out and setting: then `C[N+]12CCC(CC1)[C@@H](OC(=O)C(O)(c1ccccc1)c1ccccc1)C2`, with -11.8% [at 25.6 µM].
For the compound `O=NN(Cc1ccc(Cl)cc1)[C@@H](C(=O)O)c1ccccc1`, the activity, negative = inhibition is -7.56% [at 11.4 µM].
On the same count and under the same terms, then `c1ccc(CCN2CCOCC2)nc1`, with -6.24% [at 11.4 µM].
On the same count and under the same terms, then `COc1cc(/C=N/NC(=O)CN2CC(c3ccccc3)CC2=O)ccc1OC(=O)N(C)C` (stereo not drawn), with -11.8%; and `N[C@H](Cc1c[nH]c2ccccc12)P(=O)(O)O`, with -2.01% [at 11.4 µM]; and `C[C@]1(O)CC[C@H]2[C@@H]3[C@@H](O)CC4=CC(=O)CC[C@@]4(C)[C@H]3CC[C@]21C`, with -2.12% [at 11.4 µM].
On the same count and under the same terms, to `CN(C)C(=O)Oc1cc(OC(=O)N(C)C)cc([C@@H](O)CNC(C)(C)C)c1` belongs 0.065% [at 25.6 µM]; to `COc1ccc2[nH]cc(CCN(C)C)c2c1`, -11.1%.
For `Cn1cnc(CCN)c1`, the “activity, negative = inhibition” value was -1.69%.
The same measure, in the same setting: to `C[C@@H](C(=O)OC1C[C@H]2CC[C@@H](C1)N2C)c1ccc(Br)cc1` (stereo partly drawn) belongs -5.24%.
As for `C[C@@]12CC[C@H](O)C[C@@H]1CC[C@@H]1[C@@H]2CC[C@@]2(C)[C@@H](C3=CC(=O)OC3)[C@H](O)C[C@]12O`, the activity, negative = inhibition was -21.4% [at 11.4 µM].
Consider `CC(O)(CS(=O)(=O)c1ccccc1)C(=O)Nc1cccc(C(F)(F)F)c1` (stereo not drawn), for which the AC50 is 4.47 µM (active).
Turning to `CCOC(C(=O)OCCCN(CC)CC)(c1ccccc1)c1ccccc1`, the AC50 is 0.708 µM (active).
Regarding `O=C(N/N=C(\c1ccccc1)c1cccnc1)C(O)(c1ccccc1)c1ccccc1`, the AC50 is 7.94 µM (active).
As to `CC(=O)N1CCC2(CC1)CC(=O)c1cc(OCC(=O)N3CCN(C)CC3)ccc1O2`, the “activity, negative = inhibition” value is 11.2%.
Consider `O=[N+]([O-])c1ccc(S(=O)(=O)Cc2ccccc2)c([N+](=O)[O-])c1`, for which the concentration at half-maximal activity (AC50) is 0.316 µM (active).
Regarding `N[C@H](CCl)C(=O)O`, the “activity, negative = inhibition” value was -5.68%.
With `CN(C(=O)Cc1ccc(Cl)c(Cl)c1)[C@@H](CN1CCCC1)c1cccc(OCC(=O)O)c1`, the “activity, negative = inhibition” value was -9.59%.
In the case of `C[C@@H]1O[C@@H](O[C@H]2C[C@@H](O)[C@]3(CO)[C@@H]4[C@@H](O)C[C@]5(C)[C@H](C6=CC(=O)OC6)CC[C@@]5(O)[C@H]4CC[C@@]3(O)C2)[C@H](O)[C@H](O)[C@@H]1O`, the “activity, negative = inhibition” value was -3.37%.
Still for that read-out and setting: to `CCOc1ccc(C2C(C#N)=C(N)Oc3c2c(=O)oc2ccccc32)cc1` (stereo not drawn) belongs -8.38% [at 2.29 µM]; to `CC(C)CN1CC2(CCN(C(=O)c3ccncc3)CC2)C1`, -28.2%; to `O=c1[nH]c(=O)n(CCC2=CCCCC2)c(O)c1C=Nc1cccc(F)c1`, 4.91%.
`CCCCc1nc2ccccc2c(=O)n1-c1ccccc1[N+](=O)[O-]`: the concentration at half-maximal activity (AC50) is 15.8 µM (active).
For `CCCN(CCC)[C@@H]1CCc2c(OC)cccc2[C@@H]1C`, the “activity, negative = inhibition” value is -4.58%.
On the same count and under the same terms, then `CC1=CC(=O)C2=C(C)C[C@@H](O)[C@@H]3[C@@H](OC(=O)[C@H]3C)[C@H]12`, with -15.3% [at 25.6 µM].
Still for that read-out and setting: to `Cc1cc(C)nc(NC2=NCCS2)n1` belongs -3.88%.
On the same count and under the same terms, then `O=c1cc(-c2ccc(O)cc2)oc2c([C@H]3O[C@@H](CO)[C@@H](O)[C@@H](O)[C@@H]3O)c(O)cc(O)c12`, with -6.72% [at 25.6 µM]; and `NC(=O)c1ccc(C(=O)Nc2ccc([As](=O)(O)O)cc2)cc1`, with 8.53% [at 11.4 µM].
Regarding `CC(C)CN1CCCC2(CCN(C(=O)c3ccncc3)CC2)C1`, the AC50 was 12.6 µM (active).
On to `CCCCCCN=Cc1c(O)n(C)c(=O)n(C)c1=O`, for which the “activity, negative = inhibition” value was 16.4% [at 2.29 µM].
On the same count and under the same terms, to `[N-]=[N+]=NCC(=O)c1c[nH]c(=O)[nH]c1=O` belongs 17.4% [at 11.4 µM]; to `C=C(C)c1ccccc1` (tested in a mixture with another compound), -22.2% [at 11.4 µM].
On the same count and under the same terms, to `O=S(=O)(NCCO)c1cc[c]([Sb](=[O])([OH])[OH])cc1` belongs 9.57% [at 11.4 µM].
The same measure, in the same setting: to `N#CCCN` belongs -6.05%.
Take `CCCC(=O)Nc1ccc(N2CCN(CC)CC2)c(Cl)c1`: the “activity, negative = inhibition” value is -2.29%.
`C[C@]1(C(=O)O)[C@@H]2CC[C@@H](O2)[C@@]1(C)C(=O)O`: the “activity, negative = inhibition” value was -4.96%.
Still for that read-out and setting: then `CN1CCc2nc3ccc(F)cc3c(C(N)=O)c2C1`, with 3.25%.
Still for that read-out and setting: to `CC(=O)c1ccc2c(c1)N(CCCN(C)C)c1ccccc1S2` belongs -19.6% [at 25.6 µM]; to `Cc1ccc(C2(c3ccc(C)c(O)c3C)CCN(C)CC2)c(C)c1O`, -1.39% [at 11.4 µM].
As for `CC1(C)CCC(C)(C)c2c1ccc(O)c2Cc1c(O)ccc2c1C(C)(C)CCC2(C)C`, the activity, negative = inhibition is -26.4% [at 11.4 µM].
`O=C(c1ccncc1)N1CCC2(CC1)CN(Cc1ccccc1)C2`: the concentration at half-maximal activity (AC50) is 20 µM (active).
`COc1ccc(CNC(=O)/C=C\c2ccc3[nH]cc(CCN(C)C)c3c2)cc1`: the AC50 was 15.8 µM (active).
For `CCC1(C)CC(=O)NC(=O)C1`, the activity, negative = inhibition is -6.38% [at 25.6 µM].
The same measure, in the same setting: to `CC1=NCCc2c1[nH]c1cc(O)ccc21` belongs -15.3% [at 25.6 µM].
Regarding `CN(C)[C@@H]1C(=O)C(C(N)=O)=C(O)[C@]2(O)C(=O)C3=C(O)c4c(O)cccc4[C@](C)(O)[C@H]3C[C@@H]12`, the “activity, negative = inhibition” value was -3.93% [at 11.4 µM].
Consider `O=[As](O)(O)c1ccc2nc3cc([As](=O)(O)O)ccc3nc2c1`, for which the activity, negative = inhibition is 5.92% [at 11.4 µM].
The same measure, in the same setting: to `CNCC/C=C\c1cccnc1` belongs -16.3%; to `c1ccc(CN2CCC3(CCNCC3)CC2)cc1`, -7.57%.
Still for that read-out and setting: then `Cc1noc(C)c1C(=O)N1CCC2(CCCN(CC(C)C)C2)CC1`, with -15.7%.
Consider `C[C@H](Br)C(=O)N[C@H](CO)C(=O)O`, for which the activity, negative = inhibition was 8.21% [at 11.4 µM].
`c1ccc2c(c1)[I+]c1ccccc1-2`: the half-maximal activity concentration (AC50) is 3.16 µM (active).
Still for that read-out and setting: to `NC(=O)CI` belongs 0.0631 µM (active).
As for `COC1=C[C@H]2C3=C([C@H]2C1=O)[C@H](NC(C)=O)CCc1cc(OC)c(OC)c(OC)c13`, the activity, negative = inhibition is -5.01% [at 25.6 µM].
Take `CC[C@]1(OC(=O)CN)C(=O)OCc2c1cc1n(c2=O)Cc2cc3ccccc3nc2-1`: the activity, negative = inhibition is -27% [at 11.4 µM].
Consider `Cc1ccc(NC(=[OH+])c2cc3ccccc3cc2O)c(C)c1.Cc1ccc(NC(=[OH+])c2cc3ccccc3cc2O)c(C)c1.[Ni]`, for which the activity, negative = inhibition is -23% [at 11.4 µM].
On to `COc1cc2c(cc1O)C[C@@H]1c3c(cc(O)c(OC)c3-2)CCN1C`, for which the “activity, negative = inhibition” value was -12.7% [at 11.4 µM].
For the compound `CCN1C[C@]2(COC)CC[C@H](O)[C@@]34[C@@H]5C[C@H]6[C@@H](OC)[C@H]5[C@](O)(C[C@@H]6OC)[C@@](O)([C@@H](OC)[C@H]23)[C@@H]14`, the activity, negative = inhibition is -10.2% [at 25.6 µM].
Still for that read-out and setting: then `C=C(C)[C@H]1CC[C@]2(C(=O)O)CC[C@]3(C)[C@@H](CC[C@H]4[C@@]5(C)CC[C@@H](O)C(C)(C)[C@@H]5CC[C@@]43C)[C@H]12`, with -20.4% [at 25.6 µM]; and `OC(c1ccccc1)(c1ccccc1)C1CCNCC1`, with -16.4% [at 25.6 µM].
Take `COCCn1c(SCc2nc3sc(C(=O)OC)c(C)c3c(=O)[nH]2)nc2ccccc21`: the AC50 was 3.55 µM (active).

Source of the values: PubChem BioAssay AID1851 (National Center for Advancing Translational Sciences (NCATS), 2009).
